The values that follow come from the supplement of paper PMC5641865, “A screen for kinase inhibitors identifies antimicrobial imidazopyridine aminofurazans as specific inhibitors of the Listeria monocytogenes PASTA kinase PrkA” (The Journal of Biological Chemistry, 2017).

± gives the standard deviation of the averaged measurements.
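Also: End-point A600 read in BHI broth at 37 °C with 2% DMSO, inhibition computed as (1 − OD with compound plus ceftriaxone ÷ OD with ceftriaxone only) × 100.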

The subject of the experiment is Listeria monocytogenes 10403S. In words: growth inhibition relative to ceftriaxone-alone control; higher = stronger potentiation of ceftriaxone growth inhibition. As to conditions: 10 µM; ceftriaxone 1 ug/ml; 12 h.
Turning to `CN(C)C(=O)O[C@H]1CN[C@H](C#Cc2cc3ncnc(Nc4ccc(OCc5cccc(F)c5)c(Cl)c4)c3s2)C1`, the growth inhibition is -7.88 ± 10%. Then `COc1cc2ncn(-c3cc(OCc4ccccc4S(C)(=O)=O)c(C#N)s3)c2cc1OC`, with 12.7 ± 3%. Under `NCc1ccc(-c2nc(-c3ccc(Cl)c(O)c3)c(-c3ccncc3)[nH]2)cc1` stands -9.88 ± 15%; under `O=C(c1ccc(/C=C/c2n[nH]c3ccccc23)cc1)N1CCNCC1`, 7.15 ± 1.2%; under `O=C1NC(=O)/C(=C\c2ccc3nccnc3c2)S1`, 13.5 ± 10%. Under `O=C(Nc1n[nH]c2cc(-c3ccccc3)ccc12)C1CC1` stands 4.09 ± 0.32%; under `Cn1cc(-c2ccc3nnc(C(F)(F)c4ccc5ncccc5c4)n3n2)cn1`, 17.1 ± 33%. In the case of `Oc1ccc(-c2nc(-c3ccc(F)cc3)c(-c3ccncc3)[nH]2)cc1`, the growth inhibition was 23.7 ± 32%. Under `Cc1cn(-c2cc(NC(=O)c3ccc(C)c(Nc4nccc(-c5cccnc5)n4)c3)cc(C(F)(F)F)c2)cn1` [Nilotinib (AMN-107)] stands 46.8 ± 3.8%; under `CN1CCN(c2ccc3nc(-c4c(N)c5c(F)cccc5[nH]c4=O)[nH]c3c2)CC1` [Dovitinib Dilactic Acid (TKI258 Dilactic Acid)], 33.4 ± 20%. Then `CCc1ccc(Oc2nccc(-c3c(-c4ccc(F)cc4)ncn3C3CCNCC3)n2)cc1`, with 1.75 ± 23%; and `COc1cc(OC)c(/C=C/S(=O)(=O)Cc2ccc(OC)c(NCC(=O)O)c2)c(OC)c1`, with 4.69 ± 0.45%. Then `O=C1NCCc2[nH]c(-c3ccncc3)cc21`, with 22.8 ± 14%.

For the compound `Cc1cccc(-c2[nH]c(C(C)(C)C)nc2-c2ccc3nccnc3c2)n1`, the growth inhibition is 9.73 ± 13%. Turning to `O=C1Nc2ccccc2/C1=C1/Nc2ccccc2C1=O` [Indirubin], the growth inhibition is -11.4 ± 11%. For `CS(=O)(=O)CCNCc1cc(-c2cc3c(Nc4ccc(OCc5cccc(F)c5)c(Cl)c4)ncnc3s2)cs1`, the growth inhibition was -10.8 ± 13%. Under `CN(C[C@@H]1COCCO1)S(=O)(=O)Nc1ccc2ccc3ncc(-c4cnn(C)c4)cc3c(=O)c2c1` stands -22.01 ± 0.12%. Turning to `COC(=O)Nc1nc2cc(Oc3ccc(NC(=O)Nc4cccc(C(=O)O)c4)cc3)ccc2[nH]1`, the growth inhibition stood at 7.27 ± 7.2%.

Take `COc1ccc2c(OCc3nnc4ccc(-c5ccccc5)nn34)ccnc2c1`: the growth inhibition turned out to be 11.6 ± 13%.

For `CN1CCC(C(=O)Nc2n[nH]c3nc(-c4ccc(O)cc4)c(Br)cc23)CC1`, the growth inhibition was -3.78 ± 12%. For the compound `O=C(O[C@H]1CN[C@H](C#Cc2cc3ncnc(Nc4ccc(Cc5ccccc5)cc4)c3s2)C1)N1CCOCC1`, the growth inhibition is -6.43 ± 10%. Then `COc1cccc(-n2nc(C)c3c(N/N=C(\C)c4ccncc4)ncnc32)c1`, with -12.5 ± 20%; and `CCn1c(-c2nonc2N)nc2cnc(Oc3cccc(NC(=O)c4ccc(N(C)C)cc4)c3)cc21`, with -5.93 ± 1.5%.
